Results on 46 compounds are retold here after PubChem BioAssay AID1851 (National Center for Advancing Translational Sciences (NCATS), 2009).

In all, about 16,000 compounds went through this assay and about 4,000 (25%) were called active. Inconclusive results (about 26%) are left out. A selection follows. Values without a mark were called inactive. Calls follow the shape of the dose curve; as a rule, active = well fitted curve in the direction sought with a large enough effect; inconclusive = small, poorly fitted or top-dose-only effect, or effect the other way; inactive = no such curve, though single readings can be large or run the other way.
% is scaled to controls: 0 for no effect and ±100 for the full control effect.

Chain of Cytochrome P450 2C9 (Homo sapiens) (P11712 whole entry, looked up): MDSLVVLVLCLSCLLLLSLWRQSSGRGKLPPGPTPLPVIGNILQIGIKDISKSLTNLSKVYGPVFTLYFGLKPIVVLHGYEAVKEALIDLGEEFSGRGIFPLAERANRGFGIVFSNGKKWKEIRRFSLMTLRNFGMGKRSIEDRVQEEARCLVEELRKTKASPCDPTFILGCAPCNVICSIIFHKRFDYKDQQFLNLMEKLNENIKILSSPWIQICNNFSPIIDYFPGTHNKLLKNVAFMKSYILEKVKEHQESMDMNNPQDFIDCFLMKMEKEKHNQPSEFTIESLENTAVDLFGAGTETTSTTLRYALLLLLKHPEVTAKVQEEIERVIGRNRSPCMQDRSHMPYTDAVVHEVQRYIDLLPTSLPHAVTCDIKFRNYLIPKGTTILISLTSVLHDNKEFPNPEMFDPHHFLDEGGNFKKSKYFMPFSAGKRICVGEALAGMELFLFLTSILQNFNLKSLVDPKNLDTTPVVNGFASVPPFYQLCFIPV

This assay concerns the target Cytochrome P450 2C9 (Homo sapiens) (UniProt P11712). Briefly: Cytochrome panel assay with activity outcomes. The following applies: recombinant CYP, pro-luciferin dealkylation, luminescence, p450-cyp2c9; series mostly up to 57.1 µM; activity, negative = inhibition: at the top concentration.
With `Cc1c(S(=O)(=O)O)ccc(N=Nc2c(O)c(C(=O)O)cc3ccccc23)c1Cl`, the activity, negative = inhibition was -11.1% [at 11.4 µM].

On to `CC1=NN(c2ccccc2)C(=O)[C@@H]1N=Nc1ccc(S(N)(=O)=O)cc1`, for which the activity, negative = inhibition is 3.33% [at 11.4 µM].

Regarding `O=C(O)/C=C(/C(=O)O)[C@]12CCN3CC4=CCO[C@@H]5CC(=O)N[C@@H]1[C@H]5[C@H]4C[C@H]32`, the activity, negative = inhibition was -2.53% [at 11.4 µM].

In the case of `COc1ccc2c(c1OC)C(=O)O[C@@H]2[C@H]1c2c(cc3c(c2OC)OCO3)CCN1C`, the AC50 is 0.126 µM (active).

For `CCCNC(=O)OC[C@@H]1O[C@H](c2ccccc2)C=C[C@@H]1Oc1ccc(OC)cc1`, the activity, negative = inhibition is -29.7% [at 11.4 µM].

As for `CO[C@H]1[C@@H](OC(N)=O)[C@H](O)[C@@H](Oc2ccc3c(O)c(NC(=O)c4ccc(O)c(CC=C(C)C)c4)c(=O)oc3c2C)OC1(C)C`, the AC50 entry was “inactive”.

Regarding `Cn1cccc1C(=O)N1CCC2(CCCN(Cc3ccc(C#N)cc3)C2)CC1`, the “activity, negative = inhibition” value was -29.6%.

In the case of `COc1ccc(C2/C(=C(/O)c3ccccc3)C(=O)C(=O)N2c2ccccn2)c(OC)c1` (stereo unspecified), the AC50 is 15.8 µM (active).

As to `COc1ccc(N=C2S/C(=C\c3ccc(C)s3)C(=O)N2CC(C)C)cc1`, the AC50 was 7.08 µM (active).

On to `Cn1c(=O)c2c(nc(N3CCN(c4ccccn4)CC3)n2Cc2ccccc2Cl)n(C)c1=O`, for which the AC50 was 3.55 µM (active).

As to `CCOc1cc(/C=C2/SC(=O)N(CC(=O)N3CCc4ccccc4C3)C2=O)ccc1OCC(=O)O`, the AC50 was 12.6 µM (active).

Regarding `Cc1ccc(C)c(-c2cc(C(=O)Nc3nccs3)c3ccccc3n2)c1`, the half-maximal activity concentration (AC50) is 2.82 µM (active).

As to `CC(C)(CO)Cc1cc(C(C)(C)C)c(O)c(C(C)(C)C)c1`, the AC50 result was “inactive”.

For `O=C1c2ccccc2C(=O)N1CC(=O)N1c2ccccc2CCc2ccccc21`, the concentration at half-maximal activity (AC50) is 3.55 µM (active).

Consider `O=C(CCCc1ccccn1)c1ccccc1`, for which the activity, negative = inhibition was -17.1% [at 11.4 µM].

For `S=C(NCc1ccccn1)Nc1cccc(Cl)c1`, the “activity, negative = inhibition” value is 4.91%.

Consider `O=C(c1ccncc1)N1CCC2(CCN(Cc3ccccc3)CC2)CC1`, for which the “activity, negative = inhibition” value was 4.16%.

`CC(C)(C)OC(=O)N1CCCC1C(=O)NCCc1ccccc1` (stereo unspecified): the “activity, negative = inhibition” value is -29.8%.

In the case of `Cn1c(=O)[nH]c(=O)c2c1nc(CN(Cc1ccccc1)Cc1ccccc1)n2CCN1CCOCC1`, the AC50 was 15.8 µM (active).

Turning to `N#Cc1ccccc1-c1cncnc1NCc1cccnc1`, the activity, negative = inhibition is 12.7% [at 2.29 µM].

With `CC(Sc1nnc(Cc2cccs2)n1C1CCCCC1)C(N)=O` (stereo unspecified), the “activity, negative = inhibition” value is -26.6%.

For `Cc1cc(OC(=O)c2ccccc2Cl)cc(=O)n1C`, the AC50 is 10 µM (active).

As to `CCCCNCCOCCSc1ccc(Cl)cc1`, the “activity, negative = inhibition” value is -16.8%.

For `Cc1ccc(-c2ccc(CCC(=O)O)o2)cc1`, the “activity, negative = inhibition” value was -27.5%.

For the compound `CCOC(=O)CCCNC(=O)CCCNC(=O)C(c1ccccc1)c1ccccc1`, the “activity, negative = inhibition” value is -21.3%.

Consider `COc1ccc2oc(C(=O)c3ccccc3)c(N)c2c1`, for which the AC50 was 11.2 µM (active).

As for `CCc1ccc(NC(=O)C2CCN(S(=O)(=O)c3c(C)[nH]c(=O)[nH]c3=O)CC2)cc1`, the “activity, negative = inhibition” value was -27.8%.

For the compound `CN1CCN(C2CC(=O)N(Cc3ccc(N4CCCC4=O)cc3)C2=O)CC1` (stereo unspecified), the “activity, negative = inhibition” value was -21.9%.

For `CCOC(=O)c1[nH]c2ccc(Cl)cc2c1-c1ccccc1`, the “activity, negative = inhibition” value is -19.7%.

As to `CC(=O)O[C@H]1C2=CO[C@H](C)[C@H]3[C@H]4C5=C([C@H](O)[C@H]6O[C@@H]6C5=O)[C@H](O[C@H]4C)[C@@]23C(=O)[C@H]2O[C@@H]21`, the activity, negative = inhibition was 19.9% [at 11.4 µM].

Consider `Cc1ccc(C)c(-c2nn(-c3cc(N4CCN(CCO)CC4)ccc3[N+](=O)[O-])c(=O)c3ccccc23)c1`, for which the AC50 is 12.6 µM (active).

With `CS(=O)(=O)N1CCC2(CC1)CN(Cc1cc(C(F)(F)F)cc(C(F)(F)F)c1)C2`, the “activity, negative = inhibition” value was 11.6%.

With `CS(=O)(=O)N1CCC2(CC1)CN(C(=O)Nc1ccccc1)C2`, the “activity, negative = inhibition” value is 8.74%.

As to `O=C(CN1CCCCC1)Nc1cccc([N+](=O)[O-])c1`, the “activity, negative = inhibition” value is -20.2%.

As to `CCNc1ncc2nc(-c3cccc(C#N)c3)c(=O)n(CCC#N)c2n1`, the AC50 result was “inactive”.

With `C/C(=N\NC(=O)c1cccc(F)c1)c1ccc(Br)s1`, the “activity, negative = inhibition” value was 20.8%.

In the case of `Cc1ccc(S(=O)(=O)Nc2ccccc2C(=O)c2ccc(C)c(C)c2)cc1`, the “activity, negative = inhibition” value is 5.56% [at 11.4 µM].

On to `CCOc1cccc(NC(=O)CSc2nc(C)c3c(c2C#N)CCCC3)c1`, for which the “activity, negative = inhibition” value was -7.91%.

For `O=C1c2ccccc2C(=O)N1CCCSc1ccccc1`, the “activity, negative = inhibition” value is -22.7% [at 11.4 µM].

On to `COc1ccccc1-c1cc(NCc2cccc(C)c2)ncn1`, for which the activity, negative = inhibition is 0.571% [at 2.29 µM].

Consider `Cc1ccc(C)c(S(=O)(=O)NC(CC(C)C)C(=O)O)c1` (stereo unspecified), for which the “activity, negative = inhibition” value is 2.73%.

Consider `Cc1cnc(CNc2ccnc(-c3c(C)noc3C)n2)cn1`, for which the activity, negative = inhibition was 19.4% [at 2.29 µM].

In the case of `O=[N+]([O-])c1cccc2cn[nH]c12`, the “activity, negative = inhibition” value is 3.18%.

For the compound `Cc1cc(C)cc(C(=O)N(NC(=O)Nc2ccc(Cl)cc2)C(C)(C)C)c1`, the AC50 was 5.01 µM (active).

For the compound `CN[C@H]1[C@@H](O[C@@H]2[C@H](O[C@@H]3[C@@H](O)[C@@H](O)[C@@H](N=C(N)N)[C@@H](O)[C@@H]3N=C(N)N)O[C@H](C)[C@@]2(O)C=O)O[C@@H](CO)[C@@H](O)[C@H]1O`, the activity, negative = inhibition is 3.44% [at 25.6 µM].

On to `N/C(CC(=O)Nc1cc(C(F)(F)F)ccc1Cl)=N\O`, for which the activity, negative = inhibition was 11.2% [at 11.4 µM].

As usually defined, the AC50 is the concentration at which the activity in the assay is half-maximal.
